Measurements published in PubChem BioAssay (Tox21).
Several values for one entry are separate records, joined by “and”; a condition that tells them apart may be missing. Equal entries are not always repeated. Inconclusive results are not listed. A structure can be active in one record and inactive in another. Activity calls are given as the source filed them. Unless noted, calls follow the shape of the full dose curve.

Assays:
[1] = Nuclear factor erythroid 2-related factor 2/antioxidant responsive element (Nrf2/ARE) small molecule agonists: luciferase reporter gene qHTS assay in human keratinocytes (AID 1919969); also: nearly all actives have a fitted effect of over 35% in size; also: potency is read from the fitted curve at half-maximal effect
[2] = target: Gonadotropin-releasing hormone receptor (Homo sapiens) (UniProt P30968); assay: Human gonadotropin-releasing hormone receptor (GnRHR) small molecule agonists, calcium flux assay in GnRHR-HEK293 cells (AID 1920063); also: nearly all actives have a fitted effect of over 35% in size
Gonadotropin-releasing hormone receptor (Homo sapiens), sequence (P30968 whole entry, looked up): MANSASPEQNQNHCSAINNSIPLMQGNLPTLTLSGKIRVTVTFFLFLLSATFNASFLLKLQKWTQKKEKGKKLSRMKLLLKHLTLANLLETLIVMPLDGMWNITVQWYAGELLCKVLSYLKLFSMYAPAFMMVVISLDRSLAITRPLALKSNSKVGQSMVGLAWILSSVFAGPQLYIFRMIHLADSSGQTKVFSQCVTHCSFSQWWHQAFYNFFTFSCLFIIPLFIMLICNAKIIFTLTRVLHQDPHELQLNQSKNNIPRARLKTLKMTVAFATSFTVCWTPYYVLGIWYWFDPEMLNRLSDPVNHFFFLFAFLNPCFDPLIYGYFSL
Method in brief: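 Agonist mode: compounds at 15 concentrations, in triplicate, went onto calcium dye-loaded GnRHR-HEK293 cells. Intracellular calcium was then followed as 480/540 nm fluorescence at 1 s intervals over 3 min.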

[3] = target: KiSS-1 receptor (Homo sapiens) (UniProt Q969F8); assay: Human kisspeptin (KISS1R) small molecule agonists, calcium flux assay in KISS1R-HEK293 cells (AID 1920064; active = well fitted activation curve with a large enough effect in the repeat runs)
KiSS-1 receptor (Homo sapiens), sequence (Q969F8 whole entry, looked up): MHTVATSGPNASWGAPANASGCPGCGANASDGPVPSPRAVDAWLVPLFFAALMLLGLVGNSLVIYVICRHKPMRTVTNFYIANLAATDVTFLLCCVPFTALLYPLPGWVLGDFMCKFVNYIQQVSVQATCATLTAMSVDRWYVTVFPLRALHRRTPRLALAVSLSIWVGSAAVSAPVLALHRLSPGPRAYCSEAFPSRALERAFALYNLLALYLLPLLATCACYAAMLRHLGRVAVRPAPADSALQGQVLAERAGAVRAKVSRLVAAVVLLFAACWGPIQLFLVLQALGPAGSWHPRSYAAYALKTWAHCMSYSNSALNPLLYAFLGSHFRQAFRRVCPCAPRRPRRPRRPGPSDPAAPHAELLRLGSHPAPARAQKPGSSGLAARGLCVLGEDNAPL
Method in brief: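 Agonist mode: intracellular calcium rise tracked at 1 s intervals over 3 min (480/540 nm) immediately after compound addition to dye-loaded KISS1R-HEK293 stable cells. Each compound tested at 15 concentrations in triplicate.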

[4] = G protein-coupled receptor (GPCR) small molecule agonists, calcium flux assay: HEK293 wild type cell line counter screen (AID 1920065)
Method in brief: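 Calcium flux counter screen: compound added in agonist mode at 15 concentrations in triplicate to dye-loaded parental HEK293 cells. Fluorescence (480/540) read kinetically for 3 min; ATP served as positive control.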

[5] = p53 small molecule agonists, cell-based qHTS assay with human liver microsomes: qHTS cell viability counter screen (AID 1963579); also: nearly all actives have a fitted effect of over 45% in size; also: potency is read from the fitted curve at half-maximal effect
Method in brief: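 Cytotoxicity counter screen: p53RE-bla, 4,000 cells/well; 5 h settle, 37 C/5% CO2; cpd + HLM 0.5 mg/mL + NADPH 0.5 mg/mL (final); 16 h, 37 C; CellTiter-Glo, 30 min RT, luminescence.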

[6] = p53 small molecule agonists, cell-based qHTS assay with rat liver microsomes: qHTS cell viability counter screen (AID 1963580); also: nearly all actives have a fitted effect of over 45% in size
Method in brief: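 After the beta-lactamase ratio was read, CellTiter-Glo was added to the same wells and luminescence measured at 30 min; cells had been treated 16 h at 37 C with compounds, rat liver microsomes and NADPH (0.5 mg/mL final each).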

[7] = p53 small molecule agonists, cell-based qHTS assay: qHTS cell viability counter screen (AID 1963581); also: nearly all actives have a fitted effect of over 45% in size
Method in brief: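 Counter screen read by CellTiter-Glo luminescence (ATP content, 30 min at room temperature), run in the same wells as the beta-lactamase reporter read. HCT-116 p53RE-bla cells saw compounds for 16 h at 37 C.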

[8] = target: 5-hydroxytryptamine receptor 2A (Homo sapiens) (UniProt P28223); assay: 5-hydroxytryptamine receptor 2A (HTR2A) small molecule antagonists, cell-based qHTS assay (AID 1963586); also: nearly all actives have a fitted effect of over 45% in size
5-hydroxytryptamine receptor 2A (Homo sapiens), sequence (P28223 whole entry, looked up): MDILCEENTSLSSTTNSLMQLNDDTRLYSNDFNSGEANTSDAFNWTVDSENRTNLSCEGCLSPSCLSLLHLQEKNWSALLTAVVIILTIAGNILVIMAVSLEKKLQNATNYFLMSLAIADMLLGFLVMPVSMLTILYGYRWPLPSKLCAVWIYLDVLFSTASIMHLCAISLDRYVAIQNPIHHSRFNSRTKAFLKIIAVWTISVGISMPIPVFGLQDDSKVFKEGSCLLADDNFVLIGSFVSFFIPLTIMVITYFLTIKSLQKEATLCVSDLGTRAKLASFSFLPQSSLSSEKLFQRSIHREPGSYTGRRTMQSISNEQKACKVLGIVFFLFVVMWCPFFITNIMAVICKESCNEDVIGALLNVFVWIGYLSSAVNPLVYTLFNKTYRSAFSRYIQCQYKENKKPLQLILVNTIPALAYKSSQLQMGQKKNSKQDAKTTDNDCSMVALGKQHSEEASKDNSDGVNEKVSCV
Method in brief: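 CHO cells stably expressing human HTR2A were plated for 18 h at 37 C, then loaded with calcium dye for 1 h. Compounds were preincubated 5 min at room temperature before DOI (4 nM solution) was added. Kinetic fluorescence was read for 3 min.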

[9] = target: 5-hydroxytryptamine receptor 2A (Homo sapiens) (UniProt P28223); assay: 5-hydroxytryptamine receptor 2A (HTR2A) small molecule agonists, cell-based qHTS assay (AID 1963587); also: nearly all actives have a fitted effect of over 30% in size; also: potency is read from the fitted curve at half-maximal effect
Method in brief: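 CHO cells stably expressing human HTR2A, plated 18 h, loaded with calcium dye 1 h at 37 C. Agonist mode: compounds added and intracellular calcium fluorescence recorded kinetically for 2 min at 1 sec intervals.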

[10] = target: Muscarinic acetylcholine receptor M1 (Homo sapiens) (UniProt P11229); assay: Cholinergic receptor muscarinic 1 (CHRM1) small molecule antagonists, cell-based qHTS assay (AID 1963588); also: nearly all actives have a fitted effect of over 40% in size
Muscarinic acetylcholine receptor M1 (Homo sapiens), sequence (P11229 whole entry, looked up): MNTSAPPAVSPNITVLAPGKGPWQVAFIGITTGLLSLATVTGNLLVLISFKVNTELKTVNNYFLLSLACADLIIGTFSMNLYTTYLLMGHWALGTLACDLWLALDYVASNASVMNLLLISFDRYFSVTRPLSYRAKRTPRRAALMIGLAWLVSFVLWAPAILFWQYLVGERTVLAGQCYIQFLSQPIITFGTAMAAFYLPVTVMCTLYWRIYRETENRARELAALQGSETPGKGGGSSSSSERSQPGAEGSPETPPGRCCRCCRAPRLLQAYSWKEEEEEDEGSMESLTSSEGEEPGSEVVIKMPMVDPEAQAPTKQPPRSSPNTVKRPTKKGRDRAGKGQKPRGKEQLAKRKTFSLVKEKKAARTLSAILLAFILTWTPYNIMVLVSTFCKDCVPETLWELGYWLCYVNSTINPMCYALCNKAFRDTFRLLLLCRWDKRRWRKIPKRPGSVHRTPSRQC
Method in brief: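 Compounds were tested at 15 concentrations in three independent runs. Dye-loaded CHRM1-CHO cells were exposed 5 min at room temperature before stimulation by acetylcholine added at 50nM. Intracellular calcium was read kinetically on FDSS for 3 min.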

[11] = target: Muscarinic acetylcholine receptor M1 (Homo sapiens) (UniProt P11229); assay: Cholinergic receptor muscarinic 1 (CHRM1) small molecule agonists, cell-based qHTS assay (AID 1963589); also: nearly all actives have a fitted effect of over 35% in size
Method in brief: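 Agonist-mode calcium-flux screen: compounds at 15 concentrations, three independent runs, were pin-transferred onto dye-loaded human CHRM1-CHO cells. Fluorescence was then recorded kinetically every second over minutes.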

[12] = cAMP Responsive Elements (CRE) small molecule agonists, cell-based qHTS assay (AID 1963590)
Method in brief: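 Agonist mode: compound added to CRE-bla HEK 293T cells (2,000/well, 18 h after plating) for 3 h at 37 C/5% CO2. Reporter activity detected via FRET beta-lactamase substrate, 2 h room-temperature loading.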

[13] = cAMP Responsive Elements (CRE) small molecule antagonists, cell-based qHTS assay (AID 1963591; active = well fitted inhibition curve with a large enough effect in the signal ratio in the repeat runs, not every such curve was filed as active; the % refers to the signal ratio)
Method in brief: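 Antagonist mode: compounds are added alongside the adenylyl cyclase activator NKH477 (0.25 uM final) to CRE-bla HEK293T cells for 3 h. LiveBLAzer FRET substrate, 2 h at room temperature, reports bla expression.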

[14] = target: Beta-2 adrenergic receptor (Homo sapiens) (UniProt P07550); assay: Adrenergic beta2 receptor (ADRB2) small molecule antagonists, cell-based qHTS assay (AID 1963592); also: series mostly up to about 92 µM; nearly all actives have a fitted effect of over 50% in size
Beta-2 adrenergic receptor (Homo sapiens), sequence (P07550 whole entry, looked up): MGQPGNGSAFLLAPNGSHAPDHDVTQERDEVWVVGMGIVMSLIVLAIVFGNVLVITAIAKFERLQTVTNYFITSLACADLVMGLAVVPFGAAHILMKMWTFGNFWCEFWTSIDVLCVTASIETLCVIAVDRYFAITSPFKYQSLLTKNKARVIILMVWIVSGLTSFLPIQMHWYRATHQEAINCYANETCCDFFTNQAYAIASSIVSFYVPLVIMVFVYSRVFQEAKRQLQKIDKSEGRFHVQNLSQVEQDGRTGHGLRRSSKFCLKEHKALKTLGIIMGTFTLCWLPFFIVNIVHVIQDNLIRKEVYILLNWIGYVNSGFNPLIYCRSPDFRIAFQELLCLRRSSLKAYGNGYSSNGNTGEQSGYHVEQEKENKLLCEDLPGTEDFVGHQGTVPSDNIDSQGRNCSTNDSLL
Method in brief: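 Assay format: CHO-ADRB2 cells, 18-20hr seeding at 37C/5% CO2, then compound plus 1nM isoproterenol agonist mix for 0.5hr RT. Homogeneous time-resolved fluorescence cAMP detection after 1hr, expressed as 665/615 nm ratio.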

[15] = target: Beta-2 adrenergic receptor (Homo sapiens) (UniProt P07550); assay: Adrenergic beta2 receptor (ADRB2) small molecule agonists, cell-based qHTS assay (AID 1963593);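 also: CHO cells stably overexpressing human ADRB2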
Method in brief: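 CHO cells stably over-expressing ADRB2 were plated overnight at 37C, then dosed with compounds plus a stimulation mix containing 100uM IBMX and 25uM Ro-20-1724 for 0.5hr at room temperature. cAMP was measured by HTRF competition, 1hr.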

[16] = target: D(2) dopamine receptor (Homo sapiens) (UniProt P14416); assay: Dopamine D2 receptor (DRD2) small molecule agonists, cell-based qHTS assay (AID 1963594); also: nearly all actives have a fitted effect of over 35% in size
D(2) dopamine receptor (Homo sapiens), sequence (P14416 whole entry, looked up): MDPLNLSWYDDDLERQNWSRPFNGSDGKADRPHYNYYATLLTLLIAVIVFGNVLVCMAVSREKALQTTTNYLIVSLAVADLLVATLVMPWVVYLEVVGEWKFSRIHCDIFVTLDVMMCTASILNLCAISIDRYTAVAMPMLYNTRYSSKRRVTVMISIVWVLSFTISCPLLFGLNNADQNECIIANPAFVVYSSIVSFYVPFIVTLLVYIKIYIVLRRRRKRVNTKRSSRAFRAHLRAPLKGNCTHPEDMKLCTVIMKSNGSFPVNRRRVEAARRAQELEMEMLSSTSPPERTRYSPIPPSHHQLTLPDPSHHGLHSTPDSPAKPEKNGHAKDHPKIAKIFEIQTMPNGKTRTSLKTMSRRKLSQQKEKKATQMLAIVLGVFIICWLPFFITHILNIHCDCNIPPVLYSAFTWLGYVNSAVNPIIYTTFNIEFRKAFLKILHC
Method in brief: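 HEK293 cells stably expressing human DRD2, pre-treated with PDE inhibitor Ro20-1724 (0.1 mM final) and compound 10 min at room temperature, then stimulated with NKH477 (200nM […]) for 30 min. cAMP read by HTRF (665/620 nm).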

[17] = target: D(2) dopamine receptor (Homo sapiens) (UniProt P14416); assay: Dopamine D2 receptor (DRD2) small molecule antagonists, cell-based qHTS assay (AID 1963595; active = well fitted inhibition curve with a large enough effect in the signal ratio in the repeat runs, with a control signal flat; the % refers to the signal ratio)
Method in brief: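 HTRF cAMP read-out at 665 and 620 nm emission (340 nm excitation). Antagonist mode: compounds were tested against 12 nM quinpirole in DRD2-HEK293 cells, with 200 nM NKH477 raising cAMP and 0.1 mM Ro20-1724 blocking its breakdown.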

[18] = p53 small molecule agonists, cell-based qHTS assay with human liver microsomes (AID 1963577)
Method in brief: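 Fluorescence of the beta-lactamase reporter in p53RE-bla cells, detected with LiveBLAzer substrate (2 h, room temperature, dark), served as the read-out after 16 h compound exposure at 37 C with human liver microsomes and NADPH, each 0.5 mg/mL final.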

[19] = p53 small molecule agonists, cell-based qHTS assay with rat liver microsomes (AID 1963578)
Method in brief: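 Cells carrying a p53 response element–beta-lactamase reporter were plated and rested 5 h, then dosed with compound in DMSO plus rat liver microsomes and NADPH, each at 0.5 mg/mL final. After 16 h at 37 C, LiveBLAzer substrate was added for 2 h.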

[20] = p53 small molecule agonists, cell-based qHTS assay (AID 1963582; active = well fitted activation curve with a large enough effect in the signal ratio in the repeat runs, not every such curve was filed as active; the % refers to the signal ratio)
Method in brief: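 Read-out is beta-lactamase FRET fluorescence after 2 h at room temperature with LiveBLAzer B/G substrate. p53 response element-bla cells were treated 16 h at 37 C with compounds in DMSO, added 5 h after seeding.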
% is scaled to controls: 0 for no effect and ±100 for the full control effect.

N[C@@H](Cc1c[nH]c2ccccc12)C(=O)O
34.7 µM (active) and inactive: Potency [9]
inactive: Potency [1] | Potency [2] | Potency [3] | Potency [4] | Potency [5] | Potency [6] | Potency [7] | Potency [8] | Potency [10] | Potency [11] | Potency [12] | Potency [13] | Potency [14] | Potency [15] | Potency [16] | Potency [17]

Cc1ccc(NC(=O)N(C)C)cc1NC(=O)N(C)C
inactive: Potency [1] | Potency [2] | Potency [3] | Potency [4] | Potency [18] | Potency [19] | Potency [5] | Potency [6] | Potency [7] | Potency [8] | Potency [9] | Potency [10] | Potency [11] | Potency [12] | Potency [13] | Potency [14] | Potency [15] | Potency [16] | Potency [17]

CCCCN(CCCC)CCCCCCN(CCCC)CCCC
inactive: Potency [1] | Potency [2] | Potency [3] | Potency [4] | Potency [18] | Potency [5] | Potency [6] | Potency [7] | Potency [20] | Potency [8] | Potency [9] | Potency [10] | Potency [12] | Potency [13] | Potency [14] | Potency [15] | Potency [16] | Potency [17]

O=[N+]([O-])c1ccc(CCO)cc1
inactive: Potency [1] | Potency [2] | Potency [3] | Potency [4] | Potency [18] | Potency [19] | Potency [6] | Potency [7] | Potency [20] | Potency [8] | Potency [10] | Potency [11] | Potency [12] | Potency [13] | Potency [14] | Potency [16] | Potency [17]

Nc1cc(-c2ccncc2)c[nH]c1=O
inactive: Potency [1] | Potency [2] | Potency [3] | Potency [4] | Potency [18] | Potency [19] | Potency [5] | Potency [6] | Potency [7] | Potency [20] | Potency [12] | Potency [14] | Potency [15] | Potency [16] | Potency [17]

c1ccc(Nc2cccc3ccccc23)cc1
active: Potency [5] 46.4 µM
inactive: Potency [2] | Potency [3] | Potency [4] | Potency [18] | Potency [19] | Potency [7] | Potency [20] | Potency [9] | Potency [10] | Potency [11] | Potency [14] | Potency [16] | Potency [17]
inactive and 68.6 µM (active): Potency [1]

O=C1CCC(=O)N1
inactive: Potency [1] | Potency [2] | Potency [3] | Potency [4] | Potency [19] | Potency [5] | Potency [6] | Potency [7] | Potency [20] | Potency [8] | Potency [11] | Potency [12] | Potency [13] | Potency [15] | Potency [16] | Potency [17]

N[C@H](C(=O)O)c1ccc(O)cc1
inactive: activity, positive = activation [1] 16.5% [at 19 µM] | activity change [2] -1.58% [at 11.8 µM, stronger effect = higher value] | activation [3] 3.74% [at 15.8 µM] | activation [4] 0.205% [at 11.8 µM] | activation [18] 0.205% [at 13.5 µM] | activation [19] 0.317% [at 13.6 µM] | activity change, negative = cytotoxicity [6] 4.85% [at 13.5 µM] | activity change, negative = cytotoxicity [7] -1.01% [at 13.5 µM] | activation [20] -1.96% [at 13.5 µM] | activity, negative = inhibition [8] 57.4% [at 12.7 µM] | activation [9] -0.912% [at 15.9 µM] | activity, negative = inhibition [10] 8.36% [at 12.6 µM] | activation [11] 0.717% [at 15.8 µM] | activation [12] -0.179% [at 19 µM] | activity change, negative = inhibition [13] 0.811% [at 18.9 µM] | activity change, negative = inhibition [14] -0.335% [at 19 µM] | activation [15] 19.3% [at 19 µM] | activation [16] -12.3% [at 19 µM] | activity change, negative = inhibition [17] 7.69% [at 18.9 µM]
